From PubChem BioAssay AID504329 (Southern Research Specialized Biocontainment Screening …, 2011)
Out of some 340,000 compounds screened, about 1,000 (0.29%) were called active. These entries were drawn from the full list. Results with a measured potency or affinity are listed apart. Unmarked numbers belong to inactive results. Rule as the data show it: inconclusive = inhibition above about 27% without an active follow-up result; inactive = below that.

Test: NS1A inhibition, H1N1 influenza, cell based functional assay (AID 504329)
Conditions: percent inhibition, at 12.5 µM, active compounds read high
`CC1CCN(CCCNC(=O)c2cc3c(s2)-c2ccccc2OC3)CC1` gave an inhibition of -6.94%. `Cc1c(Cl)cccc1NC(=O)CC1Oc2ccccc2NC1=O` (stereo not given) showed an inhibition of -22.6%. For `COc1cc(/C=N/NC(=S)Nc2cccnc2)cc(OC)c1OC`, the inhibition was -1.86%. With `Fc1ccc(/C=N/NC(=S)Nc2cccnc2)cc1F` the inhibition was 5.25%. `COc1cccc(/C=N/NC(=S)Nc2cccc(S(=O)(=O)N(C)C)c2)c1` gave an inhibition of -0.6%. `Oc1ccc(/C=N/NC(=S)Nc2cccnc2)cc1O` gave an inhibition of -4.43%. Work on `CN(C)S(=O)(=O)c1cccc(NC(=S)N/N=C/c2cc(Br)ccc2O)c1` yielded an inhibition of -4.31%. Molecule `S=C(N/N=C/c1ccc2ncccc2c1)Nc1cccnc1` has an inhibition of -1.92%. For `Fc1ccc(/C=N/NC(=S)Nc2cccnc2)cc1`, the inhibition was -6.6%. `Fc1cccc(F)c1/C=N/NC(=S)Nc1cccnc1` gave an inhibition of 4.25%. For `O=S(=O)(c1ccccc1)N1CCN(C2CCCCCCC2)CC1`, the inhibition was -3.77%. Molecule `CCCn1c(=O)c(C(=O)NCc2ccc3c(c2)OCO3)c(O)c2ccccc21` has an inhibition of -2.14%. For `COc1ccc2oc(C(=O)OCC(=O)N3CC(C)CC(C)C3)c(C)c2c1` (stereo not given), the inhibition was -0.35%. `CSCCC(NC(=O)c1ccccc1)C(=O)NC1CCCC1` (stereo not given) gave an inhibition of 1.8%. Molecule `COC(=O)c1ccc2c(c1)C(=O)/C(=C/c1ccc(C)cc1)O2` has an inhibition of 0.65%. `CC1(C)Cc2c(cnn2-c2ccccc2)C(NC(=O)CCCn2cncn2)C1` (stereo not given) showed an inhibition of 4.41%. Work on `Cc1ccccc1CN1CCC(n2nccc2NC(=O)CCCc2ccccc2)CC1` yielded an inhibition of -1.87%. With `O=C(NCc1cnn(-c2ccccc2)c1)C1CCC(=O)N(C2CC2)C1` (stereo not given) the inhibition was -1.14%. Molecule `CC(C)C(NC(=O)C(NC(=O)C1OC2OC(C)(C)OC2C2OC(C)(C)OC12)C(C)C)C(=O)O` (stereo not given) has an inhibition of 4.15%. `COc1cccc(/C=N/NC(=S)Nc2cccnc2)c1` showed an inhibition of 8.47%. In the case of `Fc1c(F)c(F)c(/C=N/NC(=S)Nc2cccnc2)c(F)c1F`, the inhibition is reported as 4.9%. `Oc1ccc(/C=N/NC(=S)Nc2cccnc2)cc1` showed an inhibition of -2.94%. `COc1ccccc1/C=N/NC(=S)Nc1cccnc1` gave an inhibition of 2.47%. In the case of `COC(=O)c1cc(OC)c(OC)cc1NC(=O)C(C)Sc1ccc(C)cc1` (stereo not given), the inhibition is reported as -9.85%. `CC1(C)C2CC=C(CN3CCC(O)CC3)C1C2` (stereo not given) gave an inhibition of 4.73%. Molecule `O=C(Nc1ccc(Cl)cc1)Nc1ccccn1` has an inhibition of -13.9%. For `COc1ccc(CNC(=O)Cn2nc(C(F)(F)F)c(Br)c2C)cc1`, the inhibition was -1.07%. Molecule `Nc1ccc(NC(=S)Nc2ccccc2)cc1` has an inhibition of 8.73%. In the case of `C/C(=N\NC(=O)c1ccc(Cl)cc1)c1ccccn1`, the inhibition is reported as -5.53%. Work on `CCOc1ccc(OCc2ccc(C(=O)N/N=C(\C)c3ccccn3)cc2)cc1` yielded an inhibition of -8.32%. Work on `CC(C)(C)c1ccc(C(=O)NCCCNC(=O)c2ccccn2)cc1` yielded an inhibition of 0.93%. In the case of `O=C(NCCNC(=O)c1ccccn1)c1ccc(F)cc1`, the inhibition is reported as 4.55%. `CSc1ccc(CN(C)C(=O)c2cc(Cl)c3c(c2)OCCO3)cc1` gave an inhibition of 0.05%. Work on `Cc1ccc(C)c(S(=O)(=O)N2CCN(C(=O)CCNS(=O)(=O)c3ccc(C)c(C)c3)CC2)c1` yielded an inhibition of 5.37%. Work on `Cc1ccc2nc(-c3cccc(S(=O)(=O)N4CCCC4)c3)cn2c1` yielded an inhibition of -1.58%. `COc1ccc(C(=O)NCCc2c[nH]c3ccccc23)cc1S(=O)(=O)N1CCCCC1C` (stereo not given) showed an inhibition of -1.05%. With `Cc1c(-c2ccccc2)nc2ccccc2c1C(=O)Nc1ccncc1` the inhibition was -4.14%. Molecule `CC(C)=CCC[C@](C)(O[C@@H]1O[C@H](CO[C@@H]2OC[C@H](O[C@@H]3OC[C@@H](O)[C@H](O)[C@H]3O)[C@H](O)[C@H]2O)[C@@H](O)[C@H](O)[C@H]1O)C1CC[C@]2(C)C1[C@H](O)CC1[C@@]3(C)CC[C@H](O)C(C)(C)C3[C@@H](O)C[C@]12C` (stereo not given in full) has an inhibition of -10.2%. With `CC(=O)N1CCN(c2ccc(NCc3ccc(Br)o3)cc2)CC1` the inhibition was 6.1%. For `CC(=O)N1CCN(c2ccc(NCc3ccc(-c4cccc(Cl)c4)o3)cc2)CC1`, the inhibition was 23.9%. Work on `C=CCn1c(CC(=O)Nc2ccc(C)cc2C)nnc1SCC(=O)N1CCOCC1` yielded an inhibition of -7.34%. In the case of `C/C(=C\c1ccccc1)CN1CCN(c2cccc(Cl)c2)CC1`, the inhibition is reported as -1.4%. Molecule `COc1ccc(-c2nc(C)ncc2N=Nc2ccccc2)cc1` has an inhibition of 24.1%. With `COc1ccc(N=Nc2nc(-c3ccccc3)c(-c3ccccc3)[nH]2)cc1` the inhibition was 13.8%. For `Cc1ncc(N=Nc2ccc(F)cc2)c(-c2ccc(Cl)cc2)n1`, the inhibition was 10.6%. `Cc1ncc(N=Nc2ccccc2)c(-c2ccccc2)n1` gave an inhibition of 23.1%. `CSC1=N/C(=C/c2ccc(-n3cncn3)cc2)C(=O)N1` gave an inhibition of 18.2%. `C/C(=N/O)c1ccccn1` gave an inhibition of 1.41%. Work on `CC(=NNC(=S)N1CCN(c2ccccn2)CC1)c1ccccn1` yielded an inhibition of 15.8%. `Cc1cccc(C(=S)N2CCOCC2)n1` gave an inhibition of -4.89%. In the case of `CC(=NNC(=S)N1CC2CCC(CC2)C1)c1cccc(C)n1`, the inhibition is reported as 23.1%. Molecule `CC(=NNC(=S)N1CCCCCC1)c1cccc2cccnc12` has an inhibition of 25.3%. Molecule `CSC(=S)N/N=C(\C)c1ccc(Br)cc1` has an inhibition of -6.45%. `S=C(Nc1ccc2nc(-c3ccccn3)c(-c3ccccn3)nc2c1)N1CCCCC1` showed an inhibition of -3.09%. `CSC(=S)N/N=C(\C)c1ccccc1` showed an inhibition of -5.26%. For `O=C(CN1C(=O)c2ccc([N+](=O)[O-])cc2C1=O)Nc1ccccc1N1CCCC1`, the inhibition was -7.2%. In the case of `Cc1ccsc1/C=N/Nc1nc(=O)[nH]nc1C`, the inhibition is reported as 12%. Work on `O=[N+]([O-])c1cc([N+](=O)[O-])c(Oc2ccc(Br)cc2Br)cc1NN1CCCCC1` yielded an inhibition of -0.23%. For `NCCCC[C@H](N)c1nnc([C@H](CCC(=O)O)NC(=O)C2CCNCC2)o1`, the inhibition was 11.3%. With `C[C@H]1CN([C@@H](C)CO)C(=O)c2cccc(NC(=O)c3ccncc3)c2O[C@H]1CN(C)C(=O)Nc1ccccc1` the inhibition was -10.3%. `C/C(=N\NC(=O)C1CCCN(S(=O)(=O)c2ccccc2)C1)c1ccncc1` (stereo not given) gave an inhibition of -23.8%. `C/C(=N\NC(=O)C1CCCN(S(=O)(=O)c2ccccc2)C1)c1cccnc1` (stereo not given) gave an inhibition of -20.5%. In the case of `S=C(NCc1ccccc1)N1CCN(C2CCCCC2)CC1`, the inhibition is reported as -12%. With `S=C(Nc1ccccc1)N1CCN(C2CCCCC2)CC1` the inhibition was 11.4%. In the case of `CC(=O)C1=C(O)C(=O)N(CCC(=O)O)C1c1ccccc1[N+](=O)[O-]` (stereo not given), the inhibition is reported as -13.3%. With `Cc1ccc(Nc2ccc(S(=O)(=O)N3CCOCC3)cc2[N+](=O)[O-])c(C)c1` the inhibition was 11.1%. In the case of `Cc1ccccc1Nc1ccc(S(=O)(=O)N2CCOCC2)cc1[N+](=O)[O-]`, the inhibition is reported as 12.2%. For `COc1ccc(C(=O)NCCc2nnc3ccc(SCC(=O)Nc4ccccc4)nn23)cc1`, the inhibition was -20%. In the case of `Cc1ccc(OCC(=O)N2CCC(N3CC(C)CC(C)C3)CC2)cc1` (stereo not given), the inhibition is reported as 17%. `O=C(O)COc1ccc(S(=O)(=O)NCCc2ccccc2)cc1` gave an inhibition of -12%. With `c1ccc(Nc2ccccn2)nc1` the inhibition was -3.53%. Work on `Oc1ccccc1Nc1ccccn1` yielded an inhibition of -5.39%. `O=C(O)c1ccccc1C(=O)c1ccc(F)c(F)c1` gave an inhibition of 3.3%. `O=C(NCCCNC(=O)c1cccnc1)c1ccc(Cl)cc1` showed an inhibition of -0.27%. In the case of `Cc1cccc(C)c1NC(=O)C(NC(=O)CN1C(=O)c2ccccc2C1=O)c1ccccc1` (stereo not given), the inhibition is reported as -3.98%. In the case of `Cc1cc(Cl)ccc1OCC(=O)O`, the inhibition is reported as -1.09%. Work on `C=C(CC)C(=O)c1ccc(OCC(=O)O)c(Cl)c1Cl` yielded an inhibition of 0.79%. For `O=C(COC(=O)COc1ccc(Cl)cc1Cl)NC1CC1`, the inhibition was 0.21%. Molecule `CN(CC(=O)Nc1ccccc1C(=O)NC1CC1)Cc1ccc(N(C)C)cc1` has an inhibition of 0.15%. `Cc1cc(C)c(NC(=O)COC(=O)c2cccc3c2C(=O)c2ccccc2C3=O)c(C)c1` showed an inhibition of 3.94%. `Nc1c(Br)cc(Br)c2c1C(=O)c1c(cccc1S(=O)(=O)O)C2=O` showed an inhibition of 5.84%. `Nc1ccc(NC(=O)c2ccccc2)c2c1C(=O)c1ccccc1C2=O` showed an inhibition of 24.3%. With `O=C(Nc1ccc2c(c1)C(=O)c1ccccc1-2)c1ccccc1` the inhibition was -5.09%. In the case of `CSc1cccc(NC(=O)CN(C)S(=O)(=O)c2ccc(C)cc2)c1`, the inhibition is reported as -2.41%. In the case of `CCOc1ccc(NS(=O)(=O)c2ccc(C(=O)NCC(C)(C)N3CCOCC3)cc2)cc1`, the inhibition is reported as -14.4%. For `O=C(Cc1ccccc1)N/N=C/c1ccccn1`, the inhibition was -2.81%. Work on `Cc1ccc(NC(=S)NCc2ccccn2)cc1` yielded an inhibition of -14.7%. With `S=C(NCc1ccccc1)NCc1ccccn1` the inhibition was 1.05%. `O=C(CCCC(=O)N/N=C\c1ccccn1)N/N=C\c1ccccn1` showed an inhibition of -2.81%. Molecule `Cc1ccc2c(c1)oc(=O)n2CC(=O)c1ccccc1` has an inhibition of -20.6%. With `CCOC(=O)CC1CCCCN1C(=O)c1ccc2nc(CCOC)oc2c1` (stereo not given) the inhibition was 1.79%. In the case of `CCN1CCN(Cc2nc3cc(NC(=O)COc4ccc([N+](=O)[O-])cc4)ccc3n2C)CC1`, the inhibition is reported as 0.32%. `CC(=O)c1ccc(N(CC(=O)NCC2CCCO2)C(=O)CCC(=O)Nc2cc(C)on2)cc1` (stereo not given) gave an inhibition of -8.06%. `Cc1cccn2c(=O)c(C(=O)NC3CCCCC3)c(O)nc12` gave an inhibition of 5.08%. Work on `CCOC(=O)C1CCCN(C(=O)/C=C/c2ccc(Cl)cc2)C1` (stereo not given) yielded an inhibition of -12.8%.
